# Source: PubChem
# HT1080 IDH1KD tx: toxicity to HT-1080 IDH1 knockdown cells (counter line); 360,000 tested, 2% active; Potency, µM (doses to about 46.1 µM), without a hit: top-dose activity, negative = toxicity, most hits filed as cytotoxic; HT-1080 IDH1 knockdown viability, ATP luminescence, 48 h; AID 686971;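 also: potency is read from the fitted curve at half-maximal effect; 0% = DMSO wells and -100% = cell-free medium wells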
#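 HT-1080-IDH1KD cells (IDH1 knocked down), 750/well in RPMI with 5% FBS, treated with compound 48 h at 37 degrees C. Viability by CellTiter-Glo luminescence, normalised to DMSO and no-cell wells; concentration-response curves classed.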
# TDP1 cell noCPT: qHTS for Inhibitors of human tyrosyl-DNA phosphodiesterase 1 (TDP1): qHTS in cells in absence of CPT. Potency, µM (titrated, usually from 46.2 µM), inactives show top-dose activity change, negative = growth inhibition, actives largely listed as inhibitors. 420,000 tested, 15% active. DT40 Tdp1-/- hTDP1 cells, no CPT, ATP luminescence, 48 h; also: potency is read from the fitted curve at half-maximal effect; nearly all actives have a fitted effect of over 55% in size
#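 Seeded 400 DT40-hTDP1 cells/well (vehicle DMSO, no 20 nM CPT); pinned compounds; ≥48 hr at 37 °C; CellTiter-Glo luminescence as viability measure.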
# DT40 TDP1 CPT: DT40-hTDP1 cell growth loss with CPT. chicken DT40 Tdp1-/-;hTDP1 cells + 20 nM CPT, ATP luminescence, 48 h. Potency, µM (series often up to 46.2 µM), inactives show at the highest dose activity change, negative = growth inhibition, hits mostly inhibitors. 420,000 tested, 12% active. AID 686979; also: potency is read from the fitted curve at half-maximal effect; nearly all actives have a fitted effect of over 55% in size
#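 Chicken DT40 Tdp1-/- cells stably complemented with human TDP1 were seeded at 400 cells/well in medium containing 20 nM camptothecin, exposed to pin-transferred compounds, and grown at 37 °C for at least 48 hr. Viability was read as ATP luminescence.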
# IL-1B inflam inh: inflammasome signaling inhibition, IL-1 beta readout; THP-1 LPS/ATP IL-1B secretion, AlphaLISA, 16 h; stronger effect = lower value; activity change, % at 57.5 µM; 360,000 tested, 4.7% active; AID 743279; in the data active = activity change below about -50%; inconclusive = mostly about -30% to -49%
#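 Secreted IL-1B measured by AlphaLISA bead assay after 16 h compound exposure of THP-1 cells; compounds (final up to 57.5 uM) added 1 h before LPS (250 ng/mL) and ATP (1.25 mM) stimulation; lower signal means less secretion.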
# HT1080NT lethal: kills 2HG-producing HT-1080-NT fibrosarcoma cells | 360,000 tested, 1.6% active | Potency, µM (titrated, usually from 46.1 µM), inactives show top-dose activity, negative = less viability, usual class: cytotoxic | HT-1080-NT fibrosarcoma viability, CellTiter-Glo ATP luminescence, 48 h;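 also: NT is the 2HG producing partner of a matched IDH1 knockdown line; potency is read from the fitted curve at half-maximal effect; 0% = DMSO-treated cells and -100% = media-only wells without cells; nearly all actives have a fitted effect of over 55% in size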
#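 HT-1080-NT; 750 cells/well; 5% FBS RPMI; 48 h compound, 37 degrees C; CellTiter-Glo luminescence; curve fitting and curve-class assignment.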
# * hit, by the source's call; u = inconclusive; x = no result given; [ ] = dose if it differs, or a comment. In the library only some 19% were active in any assay of this set; here they are far more common. Unless noted, calls follow the shape of the dose curve; as a rule, active = well fitted curve in the direction sought with a large enough effect; inconclusive = small, poorly fitted or top-dose-only effect, or another doubt; inactive = no such curve, though single readings can be large; an effect the other way counts as inactive or inconclusive. Unless noted, % is scaled to controls: 0 for no effect and ±100 for the full control effect.
SMILES,HT1080 IDH1KD tx,TDP1 cell noCPT,DT40 TDP1 CPT,IL-1B inflam inh,HT1080NT lethal
CCCCCCCCN1C(=O)[C@H](CC(=O)NCCc2ccccc2OC)C[C@@]2(C(=O)OC)CCCCC=C12,u,u,u,-70*,u
Cc1ccc(C(O)P(=O)(Oc2ccccc2)Oc2ccccc2)cc1 (configuration not stated),1%,-9%,0%,-24,0%
CCC1(CC)C(=O)NC(=O)N(C)C1=O,x,-13%,12%,x,x
O=C1NC(=O)N(c2ccccc2)C(=O)/C1=C\c1ccc([N+](=O)[O-])s1,-2%,8.2µM*,21µM*,-69*,4%
Oc1ccc(CCNCc2cc3c(cc2Br)OCO3)cc1,-29%,29µM*,u,u,-6%
C[C@H]1[C@@H]2Cc3ccc(O)cc3[C@@]1(C)CCN2C,x,-26%[166 µM],-14%[166 µM],x,x
CCOC(=O)C1(c2ccccc2)CCN(CC(=O)Nc2cccc3ccccc23)CC1,-2%,u,u,-16,2%
c1ccc(CC(NCc2ccco2)c2ccccc2)cc1 (configuration not stated),-5%,u,-7%,17,0%
COc1ccc(C2C(C(=O)N3CCC4(CC3)OCCO4)c3cc(OC)c(OC)cc3C(=O)N2C)cc1 (configuration not stated),18%,-9%,1%,-1,15%
COCCNC(=S)N1Cc2ccccc2-n2nncc2C1,-3%,-14%,-8%,-6,-1%
CN1CCN(C(=O)COc2ccc3ccccc3c2)CC1,0%,7%,-3%,16,2%
O=[N+]([O-])c1cc(Cl)c(O)c(-[n+]2c(-c3ccccc3)cc(-c3ccccc3)cc2-c2ccccc2)c1,u,8.2µM*,13µM*,-5,u
COc1ccc(C)cc1NC(=O)c1c(C)nn(Cc2ccccc2)c1Cl,-10%,u,5%,-98*,-21%
O=C(CCN1CCN(c2ccccc2)CC1)c1ccc(Br)cc1,1%,5.8µM*,9.2µM*,-17,5%
C/C=C1/C[N@@+]2(C)CC[C@]34C(=C(C=O)[C@H]1C[C@H]32)Nc1ccccc14,x,-2%,9%,x,x
Nc1cc(C(=O)Nc2ccc(Cl)cc2)ccc1N1CC2CC(C1)c1cccc(=O)n1C2 (configuration not stated),-15%,10µM*,21µM*,-2,-5%
C[n+]1c(-c2ccccc2)cc(-c2ccc(Cl)cc2)cc1-c1ccccc1,u,2.1µM*,3.7µM*,-83*,u
COC(=O)C1=C(c2ccc(-c3ccccc3)c(F)c2)C[C@@H]2CC[C@H]1N2C(=O)NCCO,-1%,21µM*,u,-6,9%
COC(=O)c1c(-c2ccc(Cl)cc2)noc1N1CCN(c2ccc(C(C)=O)cc2)CC1,x,21µM*,u,x,x
CC(C)c1ccc2oc(-c3ccc(NC(=O)c4cc5ccccc5o4)cc3)nc2c1,x,u,-18%,x,x
CC(C)n1c(N2CCN(S(=O)(=O)c3cccc([N+](=O)[O-])c3)CC2)nc2ccccc21,-26%,12µM*,u,-72*,-24%
CC12CN3CC(C)(CN(C1)C3c1cccs1)C2O (configuration not stated),13%,1%,10%,-2,7%
CC(=O)N1c2ccc(S(=O)(=O)N3CCCC(C(=O)Nc4cc(C)cc(C)c4)C3)cc2CC1C (configuration not stated),-15%,u,u,-3,-1%
Cn1cnc([N+](=O)[O-])c1Sc1ccc([N+](=O)[O-])cc1,21µM*,5.2µM*,3.7µM*,-101*,16µM*
COc1cccc(-n2c(/C=C/c3cccc(C)c3)nc3ccccc3c2=O)c1,x,23µM*,u,x,x
SMILES,HT1080 IDH1KD tx,TDP1 cell noCPT,DT40 TDP1 CPT,IL-1B inflam inh,HT1080NT lethal
COc1ccc(NC(=O)c2cn(CCC#N)nc2-c2ccccc2)cc1,6%,-20%,-9%,-6,16%
CC1(C)N([O])C(c2ccc(C(=O)O)cc2)=[N+]([O-])C1(C)C,x,-25%,16%,x,x
C[C@H]1CCCC=CC2C[C@H](O)C[C@@H]2[C@H](O)C=CC(=O)O1 (some centres not stated),x,0.15µM*,0.028µM*,x,x
Cc1nn(Cc2ccccc2Cl)c(C)c1C(=O)NC1CCCc2ccccc21 (configuration not stated),2%,-9%,-2%,24,0%
C=CCn1c(O)c(C(CC)=NCCc2ccccc2)c(=O)[nH]c1=O,-5%,u,u,1,0%
NS(=O)(=O)c1ccc(CCNc2nn3c(-c4ccc(F)c(Cl)c4)cnc3s2)cc1,12µM*,23µM*,16µM*,u,u
O=C(Nc1ccc(F)cc1)Oc1ccc[nH]c1=O,21µM*,u,u,u,u
CC(=O)c1cn(Cc2ccc(C#N)cc2)c2ccccc12,-3%,-12%,-10%,30,0%
CCn1c(O)c(/C=N/NC(=O)c2ccccc2)c(=O)n(CC)c1=S,-8%,29µM*,u,138,0%
O=C1CN=C(c2cccc(Br)c2)c2cc(Br)ccc2N1,u,16µM*,-4%,u,u
CC(=O)OO,x,-9%,-23%,x,x
CCOc1ccc(CCNC(=O)c2ccc(-n3c(C)cc4c3CCCC4)cc2)cc1OCC,x,12µM*,12µM*,x,x
COc1cc(OC)c(/C=C2\C(=O)Nc3ccccc32)c(OC)c1,2.6µM*,2.6µM*,2.6µM*,-2,u
CN1CCN(C(=O)COc2ccc(-c3nc4ccccc4s3)cc2)CC1,-1%[9.24 µM],18µM*,-30%,-60*,u
CCN(CC)C(=O)Oc1nnc(SC(C)C)n1-c1ccc(Cl)c(Cl)c1,-14%,23µM*,u,-21,-3%
CC1CCCC(C2(O)C(=O)Nc3ccccc32)C1=O (configuration not stated),-8%,u,-8%,0,1%
COc1ccccc1NC(=O)N(Cc1ccc2c(c1)OCO2)C1CCN(Cc2ccccc2)CC1,x,5.2µM*,4.6µM*,x,x
Clc1cccc(N2Cc3cc(N4CCOCC4)ccc3-n3nncc3C2)c1,u,u,18µM*,0,-29%
